Inconclusive results are not listed. The source made the active and inactive calls. The calls were made as follows: active = hit-call score of the fitted dose curve at least 0.9, where 1 is the maximum; inconclusive = response in the unintended direction; inactive = score below 0.9.
Each molecule was assayed against rat CYP2C12, Cyp2c12 (gene 25011) (UniProt P11510) (assay: NVS_ADME_rCYP2C12: NovaScreen (NVS) CYP450-related Enzyme Activity (ADME) Assay for rat CYP2C12 (AID 2283119)).
rat CYP2C12, Cyp2c12 (gene 25011), sequence (P11510 whole entry, looked up): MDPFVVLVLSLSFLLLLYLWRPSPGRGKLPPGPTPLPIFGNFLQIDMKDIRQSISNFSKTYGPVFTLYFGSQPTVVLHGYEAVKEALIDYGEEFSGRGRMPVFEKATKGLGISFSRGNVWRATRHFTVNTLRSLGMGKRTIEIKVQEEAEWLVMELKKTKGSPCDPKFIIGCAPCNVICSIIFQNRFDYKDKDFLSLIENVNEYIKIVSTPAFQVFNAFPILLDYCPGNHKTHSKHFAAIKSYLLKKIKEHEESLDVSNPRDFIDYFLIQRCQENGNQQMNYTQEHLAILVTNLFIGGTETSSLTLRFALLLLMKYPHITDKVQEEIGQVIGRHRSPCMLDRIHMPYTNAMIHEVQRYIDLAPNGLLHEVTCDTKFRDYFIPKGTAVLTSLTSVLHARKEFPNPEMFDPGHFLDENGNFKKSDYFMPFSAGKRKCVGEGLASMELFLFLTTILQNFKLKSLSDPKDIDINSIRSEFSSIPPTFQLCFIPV
Protocol: NVS_ADME_rCYP2C12 is a biochemical, single-readout assay that uses extracted gene-proteins in a cell-free assay. Measurements were taken 0.5 hour after chemical dosing in a 96-well plate.NVS_ADME_rCYP2C12 is one of one assay component(s) measured or calculated from the NVS_ADME_rCYP2C12 assay. It is designed to make measurements of enzyme activity, a form of enzyme reporter, as detected with fluorescence intensity signals by Fluorescence technology.Data from the assay component NVS_ADME_rCYP2C12 was analyzed into 1 assay endpoint. This assay endpoint, NVS_ADME_rCYP2C12, was analyzed in the positive analysis fitting direction relative to Acetonitrile as the negative control and baseline of activity. Using a type of enzyme reporter, loss-of-signal activity can be used to understand changes in the enzymatic activity as they relate to the gene Cyp2c12. Furthermore, this assay endpoint can be referred to as a primary readout, because this assay has produced multiple assay endpoints where this one serves a enzymatic activity function. To generalize the intended target to other relatable targets, this assay endpoint is annotated to the cyp intended target family, where the subfamily is xenobiotic metabolism.
Binding assays used specific radioligands (tritiated, iodinated) with non-radioactive competitive displacement ligands in agonist or antagonist protocols (as indicated) and various reference compounds and inhibitors to titrate specific binding to receptors and transporters. Most enzyme assays (CYPs, kinases, phosphatases, proteases, HDACs) used recombinant protein and specific substrates (fluorescence mostly, some colorimetric and radioactive) and inhibitors, followed by a biochemical separation of substrate and product. All assays for the biochemical HTS were initially run in duplicate at a single concentration (10 uM for CYP450 assays and 25 uM for all others). […] Each assay was run with positive and negative controls, and concurrent controls on every plate. The follow-up (secondary) screen tested active chemical-pairs in concentration series, as well as a few additional assays not tested in the primary screen, some selected negative inactives, and several cases re-run in the concentration series for confirmatory purposes.
With CCOC1Oc2ccc(OS(C)(=O)=O)cc2C1(C)C (stereo not given) the AC50 was 2.33 µM (active). In the case of [2H]C1([2H])[n+]2ccccc2-c2cccc[n+]2C1([2H])[2H], the outcome is reported as “inactive”. O=C(Nc1ccccc1)Nc1cnns1 was tested, and the outcome was “inactive”. With CCCN(CCOc1c(Cl)cc(Cl)cc1Cl)C(=O)n1ccnc1 the AC50 was 4.58 µM (active). In the case of N#Cc1c(Cl)c(Cl)c(Cl)c(C#N)c1Cl, the outcome is reported as “inactive”. For CNC(=O)Oc1ccccc1OC(C)C, the outcome was “inactive”. O=C1c2ccccc2C(=O)N1SC(Cl)(Cl)Cl was tested, and the outcome was “inactive”. In the case of COP(=S)(OC)Oc1ccc([N+](=O)[O-])cc1, the AC50 is reported as 6.47 µM (active). O=C(NC(=O)c1c(F)cccc1F)Nc1ccc(OC(F)(F)C(F)OC(F)(F)F)c(Cl)c1 (stereo not given) was tested, and the outcome was “inactive”. With CC(C)(C)C(O)/C(=C\c1ccc(Cl)cc1Cl)n1cncn1 (stereo not given) the AC50 was 1.25 µM (active).
